A short description of assay [1]: qHTS for differential inhibitors of proliferation of Plasmodium falciparum line 7G8 (AID 1815).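 Also: parasite growth measured after three days of incubation.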 Also: potency is read from the fitted curve at half-maximal effect.
Assay [2] is described as follows: qHTS for differential inhibitors of proliferation of Plasmodium falciparum line GB4 (AID 1816).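 Also: parasite growth measured after 72 h incubation.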 Also: potency is read from the fitted curve at half-maximal effect. The following applies: Potency: Plasmodium falciparum GB4 proliferation inhibition.
The nature of assay [3]: qHTS for differential inhibitors of proliferation of Plasmodium falciparum line 3D7 (AID 1876). Also: potency is read from the fitted curve at half-maximal effect. In general terms: Quantitative high-throughput screening tests each substance at several concentrations.
A short description of assay [4]: qHTS for differential inhibitors of proliferation of Plasmodium falciparum line D10 (AID 1877).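 Also: parasites grown with compound for 72 h before DNA staining.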 Also: potency is read from the fitted curve at half-maximal effect.
A short description of assay [5]: qHTS for differential inhibitors of proliferation of Plasmodium falciparum line W2 (AID 1883).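 Also: parasites grown with compound for 72 h before lysis and staining.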 Also: potency is read from the fitted curve at half-maximal effect. The following applies: Potency: Plasmodium falciparum W2 proliferation inhibition.
A short description of assay [6]: qHTS for differential inhibitors of proliferation of Plasmodium falciparum line HB3 (AID 1886).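 Also: parasites grown with compound for 72 h before SYBR Green readout.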 Also: potency is read from the fitted curve at half-maximal effect. Conditions: Potency: Plasmodium falciparum HB3 proliferation inhibition.
Assay [7] can be described thus: qHTS Assay for Modulators of Human Peripheral Myelin Protein 22 (PMP22) Expression/Activity (AID 1967; active = well fitted curve in the direction sought with a large enough effect in the signal ratio; the % refers to the signal ratio). The gist of the method:
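Mouse MSC80 Schwann cells carrying Pmp22 promoter–green click beetle luciferase plus EF-alpha–red luciferase control, dosed 24 h at 37 °C. Dual-filter luminescence, overlap-corrected; %Activity from green/red ratio normalised to untreated cells, concentration-response curves fitted.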

Assay [8] deals with Ferritin light chain (Equus caballus) (UniProt P02791). As to the kind of experiment: qHTS Validation Assay for Identification of Novel General Anesthetics (AID 2323). Also: series mostly up to about 77 µM. The gist of the method:
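Horse-spleen apoferritin (10 uM) in PBS with 50% saturated 1-aminoanthracene; compounds pin-transferred, 10 min at room temperature. Fluorescence read at 380/535 nm, normalized to free 1-AMA and 1-AMA/apoferritin values; four-parameter Hill fit.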

Assay [9] has as its target ATP-dependent DNA helicase Q1 (Homo sapiens) (UniProt P46063). The assay is described as follows: qHTS Validation Assay for Inhibitors of RecQ-Like Dna Helicase 1 (RECQ1) (AID 2353). The method, boiled down:
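RECQ1T1 50 nM; forked duplex (20 bp + 30-nt ss tails) 200 nM, ATP 2 mM final; pH 8.0, 2 mM MgCl2, 2.5 ug/ml poly(dI-dC); 15 min compound preincubation; discontinuous kinetic read over 2 h at RT.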

In assay [10] the target is RecQ-like DNA helicase BLM (Homo sapiens) (UniProt P54132). The assay is described as follows: qHTS Validation Assay for Inhibitors of Bloom's syndrome helicase (BLM) (AID 2364). The method, boiled down: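 BLM 50 nM in 25 mM Tris-HCl pH 8.0, 5 mM NaCl, 2 mM MgCl2, 1 mM DTT, 0.01% Tween-20, 2.5 ug/ml poly(dI-dC); 15 min cpd preinc, RT. Start: 200 nM forked DNA + 2 mM ATP (final). TAMRA read, 2 reads 2 h apart.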

A short description of assay [11]: Cytometric Cell-Based qHTS for Inhibitors of the mTORC1 Signaling Pathway in MEF (Tsc2-/-, p53-/-) Cells (AID 2660).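 Also: Tsc2 and p53 null MEFs carrying empty vector with compound for 24 h; percent of cells above a phospho-rpS6 to PI ratio cutoff in each well; series mostly up to about 38 µM.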 The method, boiled down: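 Cells are plated, treated with compound for 24 hrs at 37 degree Celsius, then fixed, blocked and immunostained for phospho-rpS6 Ser235/236. Propidium iodide counterstain follows. Per-well % positive cells is derived from the PI-normalized phospho-S6 signal.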

Assay [12] in a line: Validation screen for small molecules that induce DNA re-replication in MCF 10A normal breast cells (AID 463097). Also: nearly all actives have a fitted effect of over 60% in size. The method, boiled down: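 MCF 10A cells exposed to compound 48 hr at 37 C, 5% CO2, then Hoechst-stained 40 min. Laser-scanning imaging of nuclear DNA content (405 nm ex, 500-530 nm em); re-replication scored as rise in nuclei with elevated fluorescence intensity.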

For assay [13], the target named is Ubiquitin carboxyl-terminal hydrolase 2 (Homo sapiens) (UniProt O75604). As to the kind of experiment: qHTS Validation Assay for Inhibitors of Ubiquitin-specific Protease USP2a Using CHOP2 as the Reporter (AID 463106). The method, boiled down:
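Inhibition is expressed relative to NEM as the full-inhibition control, with concentration-response curves classed by fit quality, magnitude and activity. Enzyme (USP2 core, 10nM) meets 25nM Ub-CHOP2 after compound preincubation; readings are taken at 60min.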

Assay [14] deals with DNA polymerase III PolC-type (Bacillus subtilis (strain 168)) (UniProt P13267). The assay is described as follows: qHTS Validation Assay for the Inhibitors of DNA Replication in Gram-Positive Bacteria (AID 485295).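 Also: PicoGreen fluorescence of double-stranded DNA made on primed circular M13 template; series mostly up to about 57 µM.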 The gist of the method: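 Reconstituted B. subtilis Pol III holoenzyme (PolC, beta clamp, SSB, primase) preincubated with compound, then M13Gori single-stranded circular template with dNTPs/NTPs added; room temperature reaction. Stopped with EDTA/PicoGreen; dsDNA fluorescence read, EDTA as full-inhibition control.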

Assay [15] addresses Tumor susceptibility gene 101 protein (Homo sapiens) (UniProt Q99816). As to the kind of experiment: qHTS Validation Assay for Iinhibitors of HIV-1 Budding by Blocking the Interaction of PTAP/TSG101 (AID 485342; calls by dose curve). The gist of the method:
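Tsg101 binding domain (10 uM) with FITC-labeled PTAP peptide (50 nM) in HEPES pH 7.5 buffer, 20 min at r.t. with compounds. Binding measured by fluorescence polarization.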

Assay [16] can be described thus: qHTS Validation Assay to Find Inhibitors of Chronic Active B-Cell Receptor Signaling (AID 485345; active = well fitted curve in the direction sought with a large enough effect in the main read-out, with a control signal flat, not every such curve was filed as active). The method, boiled down:
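TMD8 ABC-DLBCL cells with dox-inducible green luciferase–IκBα fusion and red native luciferase; compounds 46 uM–3 nM, 4 h at 37C with doxycycline in 0.5% FBS IMDM. Green/red ratio normalized to basal and 10 uM MG-132.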

The nature of assay [17]: qHTS Assay for Identification of Small Molecule Inducers of Hypoxia Response (AID 2120; active = well fitted curve in the direction sought with a large enough effect in the signal ratio, with a control signal flat, not every such curve was filed as active; the % refers to the signal ratio). The method, boiled down: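 Read-out: CCF4 FRET emission ratio 460nm/530nm (excitation 405nm), converted to %Activity, with AC50 fitted across a compound titration. ME-180 cells carried an HRE-driven beta-lactamase reporter; compound exposure 17 h, 37 degrees C.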
Assay [18] concerns the target Beta-2 adrenergic receptor (Homo sapiens) (UniProt P07550). The assay is described as follows: qHTS validation assay of beta-arrestin-biased ligands of beta2-adrenergic receptor (AID 485366). The method, boiled down: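 Compound series up to 46 microM applied to beta2-AR/beta-arrestin Tango cells, 18 hr, 37 degrees C, 5% CO2. Read-out: tTA-driven luciferase luminescence, converted to %Activity; concentration-response curves assigned curve classes.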

A short description of assay [19]: Quantitative high throughput screen for delayed death inhibitors of the malarial parasite plastid, 96 hour incubation (AID 488745).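 Also: luciferase-expressing P. falciparum in erythrocytes at 2% hematocrit and 0.1% parasitemia; series mostly up to about 29 µM; nearly all actives have a fitted effect of over 70% in size.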 The method, boiled down: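 Luciferase-expressing P. falciparum, infected RBCs 2% Hct/0.1% parasitemia (final); 96 h cpd exposure, 37 C, 5% CO2; RPMI 1640 + 0.5% Albumax, bicarbonate, gentamycin. Readout: luminescence loss = growth inhibition.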

A short description of assay [20]: qHTS for differential inhibitors of proliferation of Plasmodium falciparum line Dd2 (AID 1882).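 Also: series mostly up to about 29 µM; compound exposure of 72 h on infected erythrocytes; nearly all actives have a fitted effect of over 65% in size.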 Conditions: Potency: Plasmodium falciparum Dd2 proliferation inhibition. The gist of the method: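 RBC culture, 0.3% parasitemia / 2.5% Hct final; cpd added by pin tool in DMSO; 72 h, 37 C, 5% CO2; lysis buffer + SYBR Green I, o/n RT dark; FI 485/535; norm. to artemisinin 0.29 uM and DMSO.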

Structures are written as SMILES. Records with an inconclusive call do not appear. Active and inactive are the calls of the source. Unless noted, calls follow the shape of the dose curve; as a rule, active = well fitted curve in the direction sought with a large enough effect; inconclusive = small, poorly fitted or top-dose-only effect, or another doubt; inactive = no such curve, though single readings can be large; an effect the other way counts as inactive or inconclusive.

Chain of Beta-2 adrenergic receptor (Homo sapiens) (P07550 whole entry, looked up): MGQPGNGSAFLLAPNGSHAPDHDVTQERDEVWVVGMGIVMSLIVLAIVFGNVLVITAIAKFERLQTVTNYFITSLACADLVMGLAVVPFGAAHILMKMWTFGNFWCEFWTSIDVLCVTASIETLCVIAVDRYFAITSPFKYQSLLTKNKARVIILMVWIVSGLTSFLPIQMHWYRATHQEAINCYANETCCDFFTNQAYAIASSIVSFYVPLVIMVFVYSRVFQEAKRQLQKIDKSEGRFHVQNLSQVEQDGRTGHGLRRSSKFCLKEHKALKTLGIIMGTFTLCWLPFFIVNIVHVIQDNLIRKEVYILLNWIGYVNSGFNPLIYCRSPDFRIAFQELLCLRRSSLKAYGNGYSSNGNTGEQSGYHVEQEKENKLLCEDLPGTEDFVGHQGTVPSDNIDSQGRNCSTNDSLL
Chain of DNA polymerase III PolC-type (Bacillus subtilis (strain 168)) (P13267 whole entry, looked up): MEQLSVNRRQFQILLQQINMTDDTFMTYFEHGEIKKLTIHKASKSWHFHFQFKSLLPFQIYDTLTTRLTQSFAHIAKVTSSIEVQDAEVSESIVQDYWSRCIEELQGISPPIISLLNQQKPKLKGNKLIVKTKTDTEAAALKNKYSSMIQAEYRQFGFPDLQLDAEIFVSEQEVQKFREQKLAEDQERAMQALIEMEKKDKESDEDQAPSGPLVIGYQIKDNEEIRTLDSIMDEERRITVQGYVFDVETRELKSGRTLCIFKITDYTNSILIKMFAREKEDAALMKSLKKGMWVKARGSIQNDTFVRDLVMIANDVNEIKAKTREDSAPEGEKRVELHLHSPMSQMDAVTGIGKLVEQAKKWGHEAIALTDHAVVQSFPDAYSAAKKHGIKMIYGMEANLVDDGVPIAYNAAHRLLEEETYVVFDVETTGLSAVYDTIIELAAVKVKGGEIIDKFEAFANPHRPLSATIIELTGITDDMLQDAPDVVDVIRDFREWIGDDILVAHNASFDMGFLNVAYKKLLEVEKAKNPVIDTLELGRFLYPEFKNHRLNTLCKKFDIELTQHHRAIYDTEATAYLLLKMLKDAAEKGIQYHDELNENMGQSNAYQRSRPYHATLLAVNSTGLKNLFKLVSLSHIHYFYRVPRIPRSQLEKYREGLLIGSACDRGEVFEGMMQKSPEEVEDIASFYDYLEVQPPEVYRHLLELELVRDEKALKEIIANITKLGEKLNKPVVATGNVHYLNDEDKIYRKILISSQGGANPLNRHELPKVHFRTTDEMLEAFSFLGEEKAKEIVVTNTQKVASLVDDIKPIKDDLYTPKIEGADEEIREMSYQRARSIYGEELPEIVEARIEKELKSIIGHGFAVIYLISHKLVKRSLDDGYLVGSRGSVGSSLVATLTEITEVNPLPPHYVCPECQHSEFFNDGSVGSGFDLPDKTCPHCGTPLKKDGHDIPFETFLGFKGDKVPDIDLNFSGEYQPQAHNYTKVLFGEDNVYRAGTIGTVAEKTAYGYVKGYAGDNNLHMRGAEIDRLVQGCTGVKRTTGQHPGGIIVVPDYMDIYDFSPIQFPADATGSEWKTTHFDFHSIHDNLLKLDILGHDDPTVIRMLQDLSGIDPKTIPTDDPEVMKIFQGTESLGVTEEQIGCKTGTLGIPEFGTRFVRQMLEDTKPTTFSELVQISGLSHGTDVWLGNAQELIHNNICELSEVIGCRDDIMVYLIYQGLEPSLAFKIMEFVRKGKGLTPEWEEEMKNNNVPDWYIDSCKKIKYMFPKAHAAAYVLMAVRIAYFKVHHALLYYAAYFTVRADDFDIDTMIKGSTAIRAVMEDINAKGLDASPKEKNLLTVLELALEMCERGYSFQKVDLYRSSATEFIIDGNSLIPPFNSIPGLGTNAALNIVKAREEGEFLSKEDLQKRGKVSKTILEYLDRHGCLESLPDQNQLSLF
Chain of Ferritin light chain (Equus caballus) (P02791 2-175 limits assumed): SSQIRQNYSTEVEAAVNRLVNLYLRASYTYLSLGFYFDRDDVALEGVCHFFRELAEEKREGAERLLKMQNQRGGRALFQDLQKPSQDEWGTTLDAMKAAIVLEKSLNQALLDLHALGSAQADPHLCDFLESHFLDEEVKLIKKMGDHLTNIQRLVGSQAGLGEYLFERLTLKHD
Chain of Ubiquitin carboxyl-terminal hydrolase 2 (Homo sapiens) (O75604 whole entry, looked up): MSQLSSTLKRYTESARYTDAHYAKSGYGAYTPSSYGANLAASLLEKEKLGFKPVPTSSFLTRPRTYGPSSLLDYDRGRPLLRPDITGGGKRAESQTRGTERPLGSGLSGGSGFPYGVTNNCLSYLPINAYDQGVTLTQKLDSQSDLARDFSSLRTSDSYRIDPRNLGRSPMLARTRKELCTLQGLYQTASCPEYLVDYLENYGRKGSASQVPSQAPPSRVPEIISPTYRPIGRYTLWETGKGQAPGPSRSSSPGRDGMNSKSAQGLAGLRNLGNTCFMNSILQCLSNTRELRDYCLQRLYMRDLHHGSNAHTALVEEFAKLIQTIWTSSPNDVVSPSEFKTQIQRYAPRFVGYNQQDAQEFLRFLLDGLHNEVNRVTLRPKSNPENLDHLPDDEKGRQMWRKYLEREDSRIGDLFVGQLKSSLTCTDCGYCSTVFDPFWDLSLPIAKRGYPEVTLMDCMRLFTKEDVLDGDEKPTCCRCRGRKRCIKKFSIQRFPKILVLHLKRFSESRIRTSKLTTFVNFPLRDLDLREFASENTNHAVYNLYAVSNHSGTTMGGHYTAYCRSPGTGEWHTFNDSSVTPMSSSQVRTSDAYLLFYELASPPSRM
Chain of Tumor susceptibility gene 101 protein (Homo sapiens) (Q99816 whole entry, looked up, the tested form may be a part): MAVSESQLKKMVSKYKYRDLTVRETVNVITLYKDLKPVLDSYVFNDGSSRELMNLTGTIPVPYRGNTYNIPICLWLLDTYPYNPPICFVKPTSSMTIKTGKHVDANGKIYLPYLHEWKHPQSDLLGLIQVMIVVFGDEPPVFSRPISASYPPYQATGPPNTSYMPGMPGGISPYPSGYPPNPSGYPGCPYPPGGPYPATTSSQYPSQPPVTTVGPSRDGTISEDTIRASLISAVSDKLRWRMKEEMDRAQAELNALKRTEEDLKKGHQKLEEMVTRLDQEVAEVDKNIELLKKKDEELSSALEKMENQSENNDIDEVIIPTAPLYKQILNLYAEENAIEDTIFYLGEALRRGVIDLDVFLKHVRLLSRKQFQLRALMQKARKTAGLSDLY
Chain of ATP-dependent DNA helicase Q1 (Homo sapiens) (P46063 whole entry, looked up): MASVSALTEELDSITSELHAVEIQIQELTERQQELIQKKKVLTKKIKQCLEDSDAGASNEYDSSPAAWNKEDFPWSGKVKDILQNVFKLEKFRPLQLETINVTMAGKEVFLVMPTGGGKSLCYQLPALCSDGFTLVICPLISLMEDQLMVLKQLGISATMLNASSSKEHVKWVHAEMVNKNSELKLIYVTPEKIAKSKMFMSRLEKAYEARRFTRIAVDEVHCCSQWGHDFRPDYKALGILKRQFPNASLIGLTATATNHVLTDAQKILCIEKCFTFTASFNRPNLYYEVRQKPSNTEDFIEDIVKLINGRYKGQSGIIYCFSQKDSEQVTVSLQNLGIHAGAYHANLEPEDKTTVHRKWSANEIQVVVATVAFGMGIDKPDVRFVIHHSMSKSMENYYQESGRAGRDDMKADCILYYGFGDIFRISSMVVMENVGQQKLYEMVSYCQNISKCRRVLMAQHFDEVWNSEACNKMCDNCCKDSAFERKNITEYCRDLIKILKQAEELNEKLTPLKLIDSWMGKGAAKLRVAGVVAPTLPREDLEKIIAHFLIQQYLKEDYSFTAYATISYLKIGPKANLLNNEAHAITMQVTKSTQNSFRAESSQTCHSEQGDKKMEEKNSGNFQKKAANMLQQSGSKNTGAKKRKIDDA

Take `CC(CCc1ccccc1)NCC(O)c1ccc(O)c(C(N)=O)c1` (configuration not stated): the Potency in assay [1] is 7.94 µM (active); in [2], 10 µM (active); in [3], 10 µM (active); in [4] it was 12.6 µM (active); in assay [5], 8.91 µM (active); in assay [6] it was 12.6 µM (active). The outcome in [7], in assay [8], in assay [9], in [10], in assay [11] and in assay [12] was inactive. For the same compound, the compound was called inactive in assay [13], in assay [15] and in assay [16]. Further, in [14], the Potency result was “inactive”.
With `O=c1ccc2ccccc2o1`, the outcome in [17] was inactive.
Regarding `CNCCC(Oc1ccccc1C)c1ccccc1` (configuration not stated), the Potency in assay [1] was 7.94 µM (active). Further, the Potency result in assay [4], in [6], in assay [14] and in assay [19] was “inactive” each time. Moreover, the compound was classed as inactive in [8], in [9], in [11], in [12], in assay [13] and in assay [15]. The outcome in assay [16] and in assay [18] was inactive.
As for `CC[C@H](C)C(=O)O[C@H]1CCC=C2C=C[C@H](C)[C@H](CC[C@@H]3C[C@@H](O)CC(=O)O3)[C@H]21`, the outcome in [11], in assay [13], in [15] and in [18] was inactive. The Potency result in assay [14] was “inactive”.
Consider `CC1(C)CCC(NC(=O)[C@@H](N)CCC(=O)O)CC1`, for which the Potency entry in assay [1], in assay [2], in assay [3], in assay [4], in [20] and in assay [5] was “inactive” each time. Besides, the Potency entry in assay [6], in [14] and in [19] was “inactive” throughout. Moreover, the result in [7], in assay [8], in assay [9], in assay [11], in [12] and in assay [13] was inactive. In addition, the outcome in [15], in assay [16] and in [18] was inactive.
Regarding `N[C@H](CO)C(=O)O`, the Potency result in assay [1], in [2], in assay [3], in [4], in assay [20] and in assay [5] was “inactive” in each case. In addition, the Potency result in assay [14] and in assay [19] was “inactive” in each case. The result in assay [8], in [9], in assay [11], in assay [12], in assay [13] and in assay [15] was inactive. Besides, the compound was classed as inactive in assay [16] and in [18].
Take `CCCn1c(=O)[nH]c(=O)c2[nH]cnc21`: the Potency result in assay [1], in assay [2], in assay [3], in [4], in assay [20] and in [5] was “inactive” throughout. In addition, the Potency result in assay [6], in assay [14] and in assay [19] was “inactive” each time. The compound was called inactive in assay [7], in assay [8], in assay [9], in assay [11], in assay [12] and in [13]. Besides, the compound was called inactive in assay [15], in assay [16] and in assay [18].

For the origin of these results see PubChem BioAssay (NCATS).
